Assay results: PubChem BioAssay (Tox21)
“And” between values parts separate entries of the source, which are not always exact repeats. Identical values can stand only once. Inconclusive results are not listed. Entries that show only a call come without a potency. Some compounds were tested as several samples or in several runs, with calls that do not always agree. The source made the active and inactive calls. Unless noted, calls follow the shape of the dose curve; as a rule, active = well fitted curve in the direction sought with a large enough effect in the repeat runs; inconclusive = weak or mixed curves; inactive = no such curve, though single readings can be large; an effect the other way counts as inactive or inconclusive.

Experiments:
[1] = qHTS assay to identify small molecule agonists of the peroxisome proliferator-activated receptor delta (PPARd) signaling pathway - cell viability counter screen (AID 743211); also: nearly all actives have a fitted effect of over 55% in size
Summary of the method: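 Read-out: CellTiter-Glo luminescence, 30 min RT, measured in the same wells as the beta-lactamase reporter. Cells: GeneBLAzer PPAR delta UAS-bla HEK293H, 3000 cells/well, compound exposure 17 h at 37C.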

[2] = biological target: Peroxisome proliferator-activated receptor delta (Homo sapiens) (UniProt Q03181); assay: qHTS assay to identify small molecule agonists of the peroxisome proliferator-activated receptor delta (PPARd) signaling pathway (AID 743212; calls by dose curve)
Summary of the method: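 Cells expressing a UAS-driven beta-lactamase reporter (PPARd-bla HEK293H) were given test compounds after a 5 h settle and kept at 37 C. Reporter activity was then measured as FRET fluorescence using LiveBLAzer B/G substrate.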

[3] = qHTS assay to identify small molecule antagonists of the peroxisome proliferator-activated receptor delta (PPARd) signaling pathway - cell viability counter screen (AID 743213); also: nearly all actives have a fitted effect of over 50% in size; also: potency is read from the fitted curve at half-maximal effect
Summary of the method: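 HEK293H PPARd UAS-bla cells, 5 h pre-incubation, compound + L165041 300 nM final, 17 h 37 C; B/G FRET substrate 2 h RT; then CellTiter-Glo 30 min RT, luminescence.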

[4] = biological target: Peroxisome proliferator-activated receptor delta (Homo sapiens) (UniProt Q03181); assay: qHTS assay to identify small molecule antagonists of the peroxisome proliferator-activated receptor delta (PPARd) signaling pathway (AID 743215; active = well fitted inhibition curve with a large enough effect in the signal ratio in the repeat runs, not every such curve was filed as active; the % refers to the signal ratio;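 also: cells stimulated with agonist L165041 at 300 nM final during compound exposure; series mostly up to about 62 µM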)
Summary of the method: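 Here, a reporter line (HEK293H, beta-lactamase under a UAS) measures PPARd signaling. Compounds are tested against agonist L165041 at 300 nM final concentration over 17 h at 37 C, with fluorescence read after substrate.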

[5] = qHTS assay to identify small molecule agonists of the farnesoid-X-receptor (FXR) signaling pathway - cell viability counter screen (AID 743218); also: nearly all actives have a fitted effect of over 45% in size
Summary of the method: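 Quantitative HTS counter screen measuring ATP-based viability via CellTiter-Glo luminescence in HEK 293T cells carrying a UAS-driven beta-lactamase reporter, after 16 h compound exposure at 37 C.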

[6] = qHTS assay to identify small molecule antagonists of the farnesoid-X-receptor (FXR) signaling pathway - cell viability counter screen (AID 743221; active = well fitted cell-killing curve with a large enough effect in the repeat runs, not every such curve was filed as active; also: nearly all actives have a fitted effect of over 50% in size)
Summary of the method: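 HEK 293T FXR-bla cells, 5 h pre-incubation; compound + CDCA 50 uM final, 16 h, 37 C; beta-lactamase FRET read first, then CellTiter-Glo luminescence, 30 min RT.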

[7] = qHTS assay to identify small molecule agonists of the vitamin D receptor (VDR) signaling pathway - cell viability counter screen (AID 743224); also: nearly all actives have a fitted effect of over 50% in size; also: potency is read from the fitted curve at half-maximal effect
Summary of the method: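 CellTiter-Glo viability readout on VDR-bla cells, measured after 16 h of compound treatment at 37C in the same wells.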

[8] = qHTS assay to identify small molecule antagonists of the vitamin D receptor (VDR) signaling pathway - cell viability counter screen (AID 743225); also: nearly all actives have a fitted effect of over 50% in size; also: potency is read from the fitted curve at half-maximal effect
Summary of the method: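 Viability counter screen run in the same wells as the beta-lactamase reporter assay: HEK 293T VDR-UAS-bla cells, 16 h compound exposure at 37C with 3 nM (final) 1-alpha,25-dihydroxyvitamin D3. CellTiter-Glo luminescence, 30 min, room temperature.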

[9] = qHTS assay to identify small molecule agonists of the NFkB signaling pathway - cell viability counter screen (AID 1159515; calls by dose curve; also: series mostly up to about 61 µM; nearly all actives have a fitted effect of over 55% in size)
Summary of the method: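 Tox21 library compounds were tested for cytotoxicity against NFkB-bla ME-180 cells during a 5 hr exposure at 37 C. CellTiter-Glo luminescence served as the viability read-out.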

[10] = qHTS assay to identify small molecule agonists of the endoplasmic reticulum stress response signaling pathway (AID 1159516; active = well fitted activation curve with a large enough effect in the signal ratio in the repeat runs, not every such curve was filed as active; the % refers to the signal ratio)
Summary of the method: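 Fluorescence at 460 and 530 nm (405 nm excitation) reports beta-lactamase from an ER stress response element in HeLa cells treated 5 hr at 37 C.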

[11] = qHTS assay to identify small molecule agonists of the endoplasmic reticulum stress response signaling pathway - cell viability counter screen (AID 1159517; calls by dose curve)
Summary of the method: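 Cpd-treated ESRE-bla HeLa (5 hr, 37 C) → LiveBLAzer 2 hr RT → CellTiter-Glo 30 min RT → luminescence.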

[12] = qHTS assay to identify small molecule antagonists of the retinoid-related orphan receptor gamma (ROR-gamma) signaling pathway - cell viability counter screen (AID 1159520); also: nearly all actives have a fitted effect of over 50% in size
Summary of the method: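 Tet-on ROR gamma CHO cells (1,000/well) were plated 4 hr, given compounds in DMSO for 2 hr at 37 C, then induced with 1 uM final doxycycline for 16 hr. Viability was read as ATP by CellTiter-Glo luminescence after 30 min.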

[13] = qHTS assay to identify small molecule agonists of the AP-1 signaling pathway - cell viability counter screen (AID 1159525; calls by dose curve; also: nearly all actives have a fitted effect of over 55% in size)
Summary of the method: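 Each titration point was normalised to DMSO and tetra n-octyl ammonium bromide controls. The read was Cell Titer Glo luminescence after 30 min at RT, following 5 h compound exposure of ME-180 AP-1-bla cells at 37 °C.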

[14] = qHTS assay to identify small molecule agonists of the AP-1 signaling pathway (AID 1159526; calls by dose curve)
[15] = biological target: Retinoic acid receptor RXR-alpha (Homo sapiens) (UniProt P19793); assay: qHTS assay to identify small molecule agonists of the RXR signaling pathway (AID 1159527; calls by dose curve; also: nearly all actives have a fitted effect of over 35% in size)
Summary of the method: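 Agonist mode; 9-cis retinoic acid positive control. HEK 293T UAS-bla reporter cells, 2% charcoal-stripped FBS, 16 hr compound exposure at 37 C/5% CO2. LiveBLAzer B/G FRET substrate 2 hr RT; ex 405, em 460/530 nm.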

[16] = biological target: Bile acid receptor (Homo sapiens) (UniProt Q96RI1); assay: qHTS assay to identify small molecule agonists of the farnesoid-X-receptor (FXR) signaling pathway (AID 743220; active = well fitted activation curve with a large enough effect in the signal ratio in the repeat runs, not every such curve was filed as active; the % refers to the signal ratio)
Summary of the method: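 FXR-UAS-bla HEK 293T cells carrying a UAS-driven beta-lactamase reporter were plated for 5 h at 37C/5% CO2, then exposed to DMSO-dissolved Tox21 10K compounds for 16 h at 37C. A LiveBLAzer B/G FRET substrate was loaded for 2 h at room temperature before fluorescence reading.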

[17] = biological target: Nuclear receptor ROR-gamma (Homo sapiens) (UniProt P51449); assay: qHTS assay to identify small molecule antagonists of the retinoid-related orphan receptor gamma (ROR-gamma) signaling pathway (AID 1159521; also: nearly all actives have a fitted effect of over 50% in size; also: potency is read from the fitted curve at half-maximal effect)
Summary of the method: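 Luminescence readout (ONE-Glo, 30 min RT) after 16 h doxycycline induction; loss of signal scored as antagonism. CHO cells with TET-inducible RORγ and RORE-LUC reporter; compounds added 2 h before 1 uM final doxycycline.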

[18] = biological target: Bile acid receptor (Homo sapiens) (UniProt Q96RI1); assay: qHTS assay to identify small molecule antagonists of the farnesoid-X-receptor (FXR) signaling pathway (AID 743217; active = well fitted inhibition curve with a large enough effect in the signal ratio in the repeat runs, not every such curve was filed as active; the % refers to the signal ratio)
Summary of the method: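 Test compounds are pin-transferred onto FXR-bla HEK 293T cells, then chenodeoxycholic acid is added at 50 uM final. After 16 h at 37 °C, LiveBLAzer B/G substrate is applied for 2 h at room temperature and fluorescence read.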

[19] = biological target: Vitamin D3 receptor (Homo sapiens) (UniProt P11473); assay: qHTS assay to identify small molecule agonists of the vitamin D receptor (VDR) signaling pathway (AID 743222; calls by dose curve)
Summary of the method: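 Tox21 cell reporter format: VDR-bla line, 16 h compound exposure in 5% CO2 at 37C, then fluorescence intensity after 2 h with LiveBLAzer B/G FRET substrate.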

[20] = biological target: Vitamin D3 receptor (Homo sapiens) (UniProt P11473); assay: qHTS assay to identify small molecule antagonists of the vitamin D receptor (VDR) signaling pathway (AID 743223; active = well fitted inhibition curve with a large enough effect in the signal ratio in the repeat runs, not every such curve was filed as active; the % refers to the signal ratio)
Summary of the method: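 Beta-lactamase reporter read-out: FRET substrate fluorescence after 2 h at room temperature, following 16 h exposure of VDR-bla cells to test compound plus 3 nM (final) 1alpha,25-dihydroxyvitamin D3 agonist at 37C.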

Chain of Retinoic acid receptor RXR-alpha (Homo sapiens) (P19793 whole entry, looked up): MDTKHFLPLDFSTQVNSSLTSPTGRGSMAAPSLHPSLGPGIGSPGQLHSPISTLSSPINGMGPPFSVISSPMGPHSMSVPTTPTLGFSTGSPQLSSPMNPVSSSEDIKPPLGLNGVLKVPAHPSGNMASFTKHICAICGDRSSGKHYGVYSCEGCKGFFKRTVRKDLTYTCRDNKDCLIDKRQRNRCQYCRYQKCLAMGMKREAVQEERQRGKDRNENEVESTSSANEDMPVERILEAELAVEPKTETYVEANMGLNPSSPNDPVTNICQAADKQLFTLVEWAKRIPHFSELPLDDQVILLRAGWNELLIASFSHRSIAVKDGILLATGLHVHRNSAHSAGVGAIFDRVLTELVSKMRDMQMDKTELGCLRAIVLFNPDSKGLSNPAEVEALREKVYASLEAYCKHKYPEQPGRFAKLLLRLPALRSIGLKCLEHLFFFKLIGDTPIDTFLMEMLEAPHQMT
Chain of Bile acid receptor (Homo sapiens) (Q96RI1 whole entry, looked up): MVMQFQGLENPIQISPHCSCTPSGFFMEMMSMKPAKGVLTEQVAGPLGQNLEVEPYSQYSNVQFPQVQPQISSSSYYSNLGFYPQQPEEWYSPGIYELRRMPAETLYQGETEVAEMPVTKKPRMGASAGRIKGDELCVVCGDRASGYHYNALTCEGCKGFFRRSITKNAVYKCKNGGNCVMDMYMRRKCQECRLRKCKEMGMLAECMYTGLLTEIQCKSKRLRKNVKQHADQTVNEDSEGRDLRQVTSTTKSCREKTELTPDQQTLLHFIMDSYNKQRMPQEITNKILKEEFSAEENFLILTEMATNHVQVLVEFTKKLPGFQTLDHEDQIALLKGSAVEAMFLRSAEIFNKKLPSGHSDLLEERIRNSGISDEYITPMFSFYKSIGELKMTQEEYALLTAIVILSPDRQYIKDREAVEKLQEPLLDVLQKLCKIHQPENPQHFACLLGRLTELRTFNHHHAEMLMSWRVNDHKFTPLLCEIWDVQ
Chain of Vitamin D3 receptor (Homo sapiens) (P11473 whole entry, looked up): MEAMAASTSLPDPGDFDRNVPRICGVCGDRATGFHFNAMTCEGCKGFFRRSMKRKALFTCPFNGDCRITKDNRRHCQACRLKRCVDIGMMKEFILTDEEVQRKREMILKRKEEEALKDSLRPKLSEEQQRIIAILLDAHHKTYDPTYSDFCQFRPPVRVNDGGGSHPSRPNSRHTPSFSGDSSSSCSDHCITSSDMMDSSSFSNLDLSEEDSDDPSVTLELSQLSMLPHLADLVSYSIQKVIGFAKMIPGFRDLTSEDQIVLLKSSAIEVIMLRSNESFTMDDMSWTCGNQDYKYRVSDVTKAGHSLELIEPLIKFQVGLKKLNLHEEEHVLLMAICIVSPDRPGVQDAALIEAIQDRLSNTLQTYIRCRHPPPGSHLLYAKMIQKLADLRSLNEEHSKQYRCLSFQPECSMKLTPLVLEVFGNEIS
Chain of Peroxisome proliferator-activated receptor delta (Homo sapiens) (Q03181 whole entry, looked up): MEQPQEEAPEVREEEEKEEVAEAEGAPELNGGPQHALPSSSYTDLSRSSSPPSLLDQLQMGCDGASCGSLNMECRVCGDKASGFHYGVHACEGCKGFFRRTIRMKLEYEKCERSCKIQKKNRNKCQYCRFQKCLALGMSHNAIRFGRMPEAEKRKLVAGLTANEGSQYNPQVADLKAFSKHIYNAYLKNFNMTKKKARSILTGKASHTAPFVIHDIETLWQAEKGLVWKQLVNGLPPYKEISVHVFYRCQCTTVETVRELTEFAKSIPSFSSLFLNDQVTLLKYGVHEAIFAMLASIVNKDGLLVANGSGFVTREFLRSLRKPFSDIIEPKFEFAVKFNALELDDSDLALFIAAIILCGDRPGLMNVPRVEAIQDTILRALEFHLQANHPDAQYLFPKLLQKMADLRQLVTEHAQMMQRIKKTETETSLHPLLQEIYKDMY

Row | SMILES | Potency [1] | outcome [2] | Potency [3] | Potency [4] | Potency [5] | Potency [6] | Potency [7] | Potency [8] | Potency [9] | Potency [10] | Potency [11] | Potency [12] | Potency [13] | Potency [14] | Potency [15] | outcome [16] | Potency [17] | Potency [18] | outcome [19] | Potency [20]
1 | C1CS1 | inactive | inactive | inactive | inactive | inactive | inactive | inactive | inactive | inactive | inactive | inactive | inactive | inactive | inactive | inactive | – | – | – | – | –
2 | C[Si](Cn1cncn1)(c1ccc(F)cc1)c1ccc(F)cc1 | inactive | inactive | 38.9 µM (active) | – | – | – | 12.7 µM (active) | – | inactive | inactive | inactive | inactive | – | inactive | inactive | inactive | 31.6 µM (active) and 43.3 µM (active) | – | – | –
3 | c1ccc2c(c1)sc1ccccc12 | inactive | – | inactive | inactive | inactive | inactive | inactive | inactive and 19 µM (active) | inactive | inactive | inactive | inactive | – | inactive | inactive | inactive | inactive | inactive | inactive | –
4 | O=C1NC(=O)C(=O)C(=O)N1 | inactive | inactive | inactive | inactive | inactive | inactive | inactive | inactive | inactive | inactive | inactive | inactive | inactive | inactive | inactive | inactive | – | inactive | inactive | inactive
5 | CCCCCCCCCCCCN(C)C | inactive | inactive | inactive | inactive | inactive | inactive | inactive | inactive | inactive | inactive | inactive | inactive | inactive | inactive | inactive | inactive | – | inactive | inactive | inactive
6 | C=CCc1ccc(OC(=O)Cc2ccccc2)c(OC)c1 | inactive | inactive | inactive | – | inactive | inactive | inactive | inactive | inactive | inactive | inactive | inactive | – | inactive | – | – | inactive | – | inactive | –
7 | CCOC(=O)NC(O)C(Cl)(Cl)Cl (centres undefined) | inactive | – | inactive | – | inactive | inactive | inactive | inactive | inactive | inactive | inactive | inactive | – | inactive | inactive | inactive | inactive | – | inactive | –
8 | CCCC[N+]1(C)[C@@H]2CC(OC(=O)[C@H](CO)c3ccccc3)C[C@H]1[C@@H]1O[C@@H]12 (some centres undefined) | inactive | – | inactive | inactive | inactive | inactive | inactive | inactive | inactive | inactive | inactive | inactive | – | inactive | inactive | inactive | inactive | inactive | – | –
9 | O=C1CC[C@@]2(O)[C@H]3Cc4ccc(O)c5c4[C@@]2(CCN3CC2CC2)[C@H]1O5 | inactive | – | inactive | – | inactive | inactive | – | – | inactive | inactive | inactive | inactive | – | inactive | inactive | inactive | inactive | inactive | – | –
10 | CNC(=O)Oc1cccc(N=CN(C)C)c1 | inactive | – | – | inactive | inactive | inactive | inactive | inactive | inactive | inactive | inactive | inactive | – | inactive | inactive | – | inactive | – | inactive | inactive
11 | CCCCCCCCP(=O)(O)O | inactive | inactive | inactive | inactive | – | inactive | inactive | – | inactive | inactive | inactive | inactive | – | inactive | inactive | – | inactive | – | inactive | inactive
12 | COc1ccc(C(O)(c2cncnc2)C2CC2)cc1 (centres undefined) | inactive | – | inactive | – | inactive | inactive | inactive | – | inactive | inactive | inactive | inactive | – | inactive | inactive | inactive | inactive | – | inactive | –
13 | Nc1ccc2c(c1)Cc1ccccc1-2 | – | inactive | inactive | inactive | inactive | inactive | inactive | – | inactive | inactive | inactive | inactive | – | inactive | inactive | – | inactive | – | inactive | inactive
